According to PubChem BioAssay AID504707 (The Scripps Research Institute Molecular Screening Center, 2011):
Hit rate of the full screen: of about 340,000 compounds, about 280 (0.082%) were called active. For the sample, actives were picked, then their nearest neighbours and some compounds at random. Values without a mark were called inactive.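 Rule for the calls: active = percent activation above the mean of all tested compounds plus 3 SD (cut at about 19% in these data); inactive = the rest.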

What follows are compounds tested against cAMP-dependent protein kinase type I-alpha regulatory subunit (Bos taurus) + cAMP-dependent protein kinase catalytic subunit beta (Mus musculus) (UniProt P00514+P68181) (assay: compounds dissociating PKAc from R1A subunit – biochemical, fluorescence polarization, Cy5-IP20, bovine R1A, mouse PKAc, primary screen (AID 504707;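 note: higher means more PKAc released from R1A so a rise in polarization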)). Details: PKA-R1A dissociation, at 11.4 µM, hits give high values, scaled: DMSO 0%, 113 µM cGMP 100%.

| SMILES | activation |
| --- | --- |
| CCC(Oc1ccccc1C)C(=O)Nc1ccc(S(=O)(=O)Nc2cc(C)on2)cc1 (stereo not given) | 20.4% (active) |
| CCCCCC(=O)N1C[C@H](O)[C@@H](n2cc(COC(=O)c3ccccc3)nn2)C[C@@H]1c1ccc(C)cc1 | 1.28% |
| CC(C)NC(=O)Nc1ccc2c(c1)C(=O)N([C@H](C)CO)C[C@H](C)[C@@H](CN(C)Cc1ccc(C(F)(F)F)cc1)OCCCC[C@@H](C)O2 | 3.01% |
| CC1CCC2(CC1)NC(=O)N(CC(=O)NCc1ccco1)C2=O (stereo not given) | -3.37% |
| CCc1nnc(NC(=O)c2ccco2)s1 | -1.79% |
| Cc1csc(SCC(=O)Nc2ccc(C)c(S(=O)(=O)N(C)C)c2)n1 | -1.19% |
| COc1ccc(C=C2CCC3C(CCCC34OCCO4)C2=O)cc1 (stereo not given) | -11.2% |
| CCc1ccc(OC(C)C(=O)Nc2ccc(S(=O)(=O)Nc3cc(C)on3)cc2)cc1 (stereo not given) | -6.6% |
| CN(Cc1c(F)cccc1Cl)C(=O)COC(=O)Cn1cnc2ccccc2c1=O | 0.6% |
| CC1(c2cccc(Br)c2)NC(=O)N(CC(=O)NCCC2=CCCCC2)C1=O (stereo not given) | -3.47% |
| CC(Sc1ccc(S(=O)(=O)N2CCN(C)CC2)cn1)C(=O)NC1CCCC(C)C1C (stereo not given) | 1.21% |
| CCOC(=O)c1c(NC(=S)SC)sc(C(=O)N2CCc3ccccc3C2)c1C | -7.69% |
| COCCNC(=O)CSc1nc(N)c(NC(=O)c2ccco2)c(=O)[nH]1 | 5.93% |
| C[C@@H]1CCCCO[C@H](CN(C)Cc2ccccc2)[C@@H](C)CN([C@H](C)CO)C(=O)c2cc(NS(=O)(=O)c3ccc(Cl)cc3)ccc2O1 | -4.59% |
| CC1CCCC(NC(=O)COC(=O)c2ccccc2C(=O)N(C)C2CCCCC2)C1C (stereo not given) | 4.19% |
| CCOC(=O)C1CCCN(S(=O)(=O)c2ccc3c(c2)C(C)(C)C(=O)N3C)C1 (stereo not given) | -3.23% |
| Cc1cccc(N(CC(=O)N2CCCC2)S(C)(=O)=O)c1C | -6.73% |
| COc1ccc(NC(=O)N(C)C[C@@H]2OCc3cn(nn3)CCCC(=O)N([C@H](C)CO)C[C@H]2C)c(OC)c1 | 1.93% |
| COc1ccccc1N1CC(C(=O)Nc2nnc(SCC(=O)NC(C)C)s2)CC1=O (stereo not given) | 24.3% (active) |
| CSc1ncnc2c1ncn2CCCNCc1ccco1 | -1.79% |
| c1ccc2c(c1)nnn2-c1ccncc1 | -12.8% |
| NC1=CC(=O)C(=O)c2cccnc21 | 0.52% |

| SMILES | activation |
| --- | --- |
| CCOC(=O)C1(O)CC(C)=NN1C(=O)c1cccc(Br)c1 (stereo not given) | -8.67% |
| NC(CSC(c1ccccc1)(c1ccccc1)c1ccc(-c2ccccc2)cc1)C(=O)O (stereo not given) | -6.56% |
| Cc1ccnc(SC2CC(=O)N(c3ccccc3)C2=O)n1 (stereo not given) | 8.38% |
| C[C@H]1CN(c2ccc(Br)cc2)C(=O)[C@@H]1CC(=O)Nc1ccc(Br)cc1 | -2.37% |
| CC(C)N(C(=O)CSc1nnc(NC2CC2)s1)c1ccccc1 | -3.79% |
| Cc1ccc([C@H]2C[C@H](O)[C@@H](n3cc(COC(=O)c4ccccc4)nn3)CN2CC2CCCCC2)cc1 | -14.8% |
| Cn1c(CCN2CCN(c3ccccn3)CC2)nc2cc(NS(=O)(=O)c3ccc(F)cc3)ccc21 | -5.08% |
| CCn1c(SCC(=O)N(C)C2CCS(=O)(=O)C2)nnc1-c1cccs1 (stereo not given) | 0.15% |
| OCC1OC(n2cnc3c(N4CCCC4)ncnc32)C(O)C1O (stereo not given) | 2.45% |
| Cc1cccn2c(=O)c3cc(C(=O)NCCN4CCOCC4)c(=N)n(Cc4cccnc4)c3nc12 | 5.89% |
| COCCCN1C(=O)C(CC(=O)NCc2cccs2)CC(C(=O)N2CCOCC2)=C1C (stereo not given) | -6.5% |
| COc1ccc(-c2ccc(CN3C(C(C)C)C(=O)N(Cc4cn(CC5CCCCC5)nn4)CCS3(=O)=O)cc2)cn1 (stereo not given) | 6.26% |
| Cc1ccc(S(=O)(=O)N2CCOCC2)cc1NC(=O)c1ccncc1 | -4.48% |
| CCN(CC)C(=O)C1=C(C)N(Cc2ccccc2)C(=O)C(CC(=O)NC(c2ccccc2)c2ccccc2)C1 (stereo not given) | -7.55% |
| COc1cccc(NC(=O)Nc2ccc(F)cc2)c1 | 9.12% |
| CC1CC(NC(=S)N(C)C)CC(C)(C)C1 (stereo not given) | 7.75% |
| CC(C)CCNc1nc(N2CCCC2)c2c(c1C#N)CCN(C)C2 | 6.18% |
| CCCCN=C(N)/C(C(=O)OCC)=C(\O)c1ccc(OC)cc1 | -0.11% |
| O=C(CN1C(=O)NC2(CCc3ccccc32)C1=O)NC1CCCCC1 (stereo not given) | -0.6% |
| Nc1nonc1-n1nnc(C(=O)N/N=C/c2ccc(Cl)cc2)c1-c1ccc2c(c1)OCO2 | -7.77% |
| O[C@@H]1C[C@H](c2ccccc2)N(Cc2cccs2)C[C@H]1n1cc(C2CC2)nn1 | 8.01% |
| O=[N+]([O-])c1ccc(C(S(=O)(=O)Cc2ccccc2)S(=O)(=O)Cc2ccccc2)cc1 | 4.44% |

| SMILES | activation |
| --- | --- |
| O=C(CN1CCN(S(=O)(=O)c2ccc(Cl)s2)CC1)NCc1ccc(Cl)cc1 | 6.31% |
| CN1CCN(S(=O)(=O)c2cccc(C(=O)Nc3sccc3C#N)c2)CC1 | -12.1% |
| COc1ccc(S(=O)(=O)N(C)C[C@H]2OCc3cnnn3CCCC(=O)N([C@H](C)CO)C[C@H]2C)cc1 | 9.03% |
| CC1CN(C(=O)c2cccc(NS(=O)(=O)c3ccc(Br)cc3)c2)CC(C)O1 (stereo not given) | -7.05% |
| CN(C)c1ccc(NC(=O)CSc2n[nH]c(-c3ccco3)n2)cc1 | 7.46% |
| CCOc1ccc(NC(=O)CN(C)C(=O)Cn2c(=O)cnc3ccccc32)cc1OCC | -7.12% |
| COn1c(=O)c(=O)n(OC)c2ccccc21 | -14.3% |
| O=C1[C@H]2[C@@H](c3ccc(C(F)(F)F)cc3)N[C@]3(CCCN(Cc4ccc(Br)cc4)C3=O)[C@H]2C(=O)N1Cc1ccccc1 | -1.26% |
| COc1ccc(CN2C(=O)C(CC(=O)NC3CCCCC3)CC(C(=O)N3CCOCC3)=C2C)cc1 (stereo not given) | 1.08% |
| CC1=C(C(=O)N2CCOCC2)CC(CC(=O)NCCN2CCOCC2)C(=O)N1CCC1=CCCCC1 (stereo not given) | -5.53% |
| O=C1c2ccccc2-c2ccccc2NC1O (stereo not given) | 10.3% |
| Cc1ccc([C@H]2N[C@]3(CCCN(Cc4ccccc4)C3=O)[C@H]3C(=O)N(Cc4ccccc4)C(=O)[C@@H]23)cc1 | 3.96% |
| COc1ccc(NS(=O)(=O)c2ccc(NC(=O)c3ccc(N(C)S(C)(=O)=O)cc3)cc2)cc1 | 9.45% |
| Cc1ccccc1OS(=O)(=O)c1cccc([N+](=O)[O-])c1 | 15.6% |
| CCN(C(=O)C1CCCN(c2nc(-c3ccc(OC)cc3)no2)C1)c1ccc(OC)cc1 (stereo not given) | -6.29% |
| O=C(NCc1nnnn1-c1ccc(Cl)cc1)c1ccc2c(c1)OCO2 | 4.42% |
| CCOC(=O)c1nc(-c2ccc3c(c2)OCO3)[nH]c1C | -2.48% |
| Cc1ccn(C(CC(=O)c2ccc(Br)cc2)C(=O)O)n1 (stereo not given) | -7.77% |
| O=C(NCCOc1ccccc1)c1ccccc1F | -12.1% |
| CC1(C)NC(=O)N(CC(=O)Nc2ccc(-c3ccccc3)cc2)C1=O | -8.93% |
| Cc1ccn(CC(=O)NC2CCCN(Cc3ccccc3F)C2)n1 (stereo not given) | 3.67% |
| COc1ccc(CN2CC(C(=O)NC3CCCCC3)CC2=O)cc1 (stereo not given) | 6.81% |

| SMILES | activation |
| --- | --- |
| N#CCCC(C#N)(c1cccnc1)N1CCOCC1 (stereo not given) | 9.19% |
| Cc1cccc(C(=O)C(O)(c2ccccc2)C2CCCCC2=O)c1 (stereo not given) | -0.27% |
| CCOC(=O)c1cc(-c2sc(NC(=O)c3ccccc3)nc2C)n(-c2ccc(Br)cc2)n1 | 4.25% |
| Cc1ccccc1N1CC(C(=O)Nc2nnc(SCCC3OCCO3)s2)CC1=O (stereo not given) | -0.56% |
| COCC(=O)N(C)C[C@H]1Oc2cc(Br)ccc2S(=O)(=O)N([C@H](C)CO)C[C@H]1C | -4.65% |
| O=C(OCc1ccccc1)N1CCC2CC1c1ccc(-c3ccc4c(c3)OCO4)cc12 (stereo not given) | -1.02% |
| COc1ccc(C(=O)Nc2ccc(-n3nncc3C(C)(C)C)cc2)cc1 | -6.01% |
| Cc1onc(-c2ccccc2)c1-c1nnc(COC(=O)c2ccc(N(C)C)cc2)o1 | 11.8% |
| CC1C(=O)N(Cc2cn(CC3CCCCC3)nn2)CCS(=O)(=O)N1Cc1ccc(-c2cccc(N(C)C)c2)cc1 (stereo not given) | -4.48% |
| COc1cccc(NC(=O)N(C)C[C@@H]2Oc3ncc(Br)cc3C(=O)N([C@@H](C)CO)C[C@H]2C)c1 | -5.28% |
| COc1ccc(CN2C(=O)C(CC(=O)NCCCCc3ccccc3)CC(C(=O)N3CCOCC3)=C2C)cc1 (stereo not given) | -0.11% |
| COc1cc(Br)c(-c2sc(Nc3ccccc3)n[n+]2-c2ccccc2)cc1OC | -4.44% |
| C[C@@H]1CN([C@H](C)CO)C(=O)CCCn2cc(nn2)CO[C@H]1CN(C)S(=O)(=O)c1ccc(Oc2ccccc2)nc1 | -8.71% |
| Cn1nnnc1NCc1ccc(Cl)c(Cl)c1 | -9.38% |
| O=C(Nc1cccc(C(=O)O)c1)/C(=C\c1ccccc1)NC(=O)c1ccc(Br)o1 | 3.24% |
| O[C@H]1CN(Cc2cccs2)[C@@H](c2ccc(Cl)cc2)C[C@@H]1n1cc(C2CC2)nn1 | -6.87% |
| C[C@@H]1CN([C@@H](C)CO)S(=O)(=O)c2ccc(-c3ccc(C(=O)N(C)C)cc3)cc2O[C@@H]1CN(C)Cc1ccccc1C(=O)O | -3.75% |
| CCC(C)C1(C2CCCC2)NC(=O)NC1=O (stereo not given) | -4.54% |
| CC1(c2cccc(N)c2)OCCO1 | -5.54% |
